PubChem BioAssay (NCI)
About 79,000 compounds went through this panel and 15% of them were active in at least one assay; those are over-represented in the sample as a whole. Values without a mark were called inactive. Activity calls are given as the source filed them. No stated cut-off is given here; in the data, active means growth inhibition above about 70%; inactive means the rest.

Test: NCI Yeast Anticancer Drug Screen. Data for the sgs1 mgt1 strain (AID 161);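 further: 0% = growth of cultures given vehicle only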
Settings: S. cerevisiae sgs1 mgt1 strain, stronger effect = higher value
Description: Growth inhibition of yeast strains with defined genetic alterations is measured as a screen for potential anti-cancer activity. Selected strains with alterations in DNA damage repair or cell cycle control were exposed to compounds and growth inhibition was measured relative to vehicle treated controls. The strain used in this assay is sgs1 mgt1

[1] = at 5.0 µM (retest, dose inferred, filed as 0.5)
[2] = at 50.0 µM (retest, dose inferred, filed as 5.0)

Row | Structure (SMILES) | growth inhibition [1] | growth inhibition [2] | growth inhibition (at 50.0 µM)
1 | CC(=O)/C(=C\c1ccc(Cl)c(Cl)c1)C(=O)C(C)CN(C)C (configuration not stated) | -8% | 97% (active) | 85.7% (active)
2 | COc1ccc2c(c1)CCCC(Br)C2=O (configuration not stated) | 17% | 90% (active) | 88.3% (active)
3 | CN(C)CCCn1c2c3ccccc3ccc2c2oc(=O)c3ccccc3c21 | -9% | 75% (active) | 98.7% (active)
4 | CC(=O)CC(c1ccccc1)c1c(O)c2ccccc2oc1=O (configuration not stated) | -1% | 89% (active) | 55.4%
5 | O=C(/N=N/C(=O)Oc1ccccc1)Oc1ccccc1 | -29% | 39% | 48.6%
6 | COc1cc(NCCCCNCC(C)(C)C)c2ncccc2c1 | 1% | 28% | 51.8%
7 | O=C1/C(=C/c2ccc(Cl)c(Cl)c2)CNC/C1=C\c1ccc(Cl)c(Cl)c1 | 27% | 66% | 89.6% (active)
8 | CCS(=O)(=O)Nc1ccc(Nc2c3ccccc3nc3ccccc23)c(OC)c1 | 49% | 98% (active) | 80.8% (active)
9 | O=C(Nc1ccc(Cl)cc1)c1cc2cc(N=Nc3ccccc3Cl)ccc2oc1=O | 25% | 25% | 84.8% (active)
10 | CC(=O)Oc1ccc2c(c1)Cc1cc(N3C(=O)C=CC3=O)ccc1-2 | 17% | 99% (active) | 58.2%
11 | Cc1cccc2c(Cl)c3cccc(C)c3nc12 | -6% | 58% | -15.8%
12 | NC(=S)N1N=C2c3ccccc3CC[C@@H]2[C@@H]1c1ccccc1 | 8% | 82% (active) | 83% (active)
13 | CCCCCCNCCCNc1c2ccccc2nc2cccc([N+](=O)[O-])c12 | 84% (active) | 97% (active) | 74.3% (active)
14 | Fc1cc(F)c(F)c(S)c1F | -1% | 89% (active) | 83.7% (active)
